In the library only some 3.3% were active in any assay of this set; here they are far more common.
NS1 inh – inhibitors of influenza NS1 protein function; Potency, µM (series often up to 46.1 µM), for the others: at the top dose activity, positive = more growth; 270,000 compounds, 0.4% hits; AID 2326; calls by dose curve; also: actives are rising curves; nearly all actives have a fitted effect of over 50% in size
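Recovery from NS1-induced slow growth read by OD600 in budding yeast switched to galactose assay medium (pH 6.0, -URA) at 1:100 dilution. Compound 23 nl per well; the matching strain lacking NS1 serves as control.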
Sm TGR inh – blocks Schistosoma mansoni thioredoxin glutathione reductase. AID 485364. purified TGR, DTNB reduction, TNB absorbance 405 nm. Potency, µM (highest dose often 114 µM), for the others: at the top dose activity change, negative = inhibition, usual class: inhibitors. 360,000 compounds, 3% hits; also: % is scaled to controls: 0 for no effect and ±100 for the full control effect; nearly all actives have a fitted effect of over 60% in size
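TGR 20 nM + NADPH 100 uM (dispensed conc.), cpd preinc 15 min RT; start with NADPH (500 uM addition) then DTNB (15 mM addition). Kinetic TNB absorbance, 405 nm filter. Four-parameter Hill fit across titration.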
RE007 growth inh – less growth of the S. pombe RE007 Vpr strain; S. pombe RE007 Vpr strain, BacTiter-Glo ATP luminescence, 24 h; 360,000 compounds, 0.21% hits; AID 651644; Potency, µM (highest dose often 92.2 µM), for inactives: at the top dose activity change, negative = less growth, hits mostly inhibitors; active = well fitted falling curve with a large enough effect; inconclusive = small, poorly fitted or top-dose-only effect; inactive = no such curve, though single readings can be large or run the other way; also: % is scaled to controls: 0 for no effect and ±100 for the full control effect; nearly all actives have a fitted effect of over 50% in size
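Fission yeast strain RE007, carrying one chromosomally integrated HIV-1 vpr copy, was seeded at OD 0.01 in PMG+AL medium with 23 nL pinned compound. After 24 h at 30 °C and 99% humidity, viability was read by BacTiter-Glo luminescence.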
TbPYK inhibitor – blocks Trypanosoma brucei pyruvate kinase; TbPYK enzyme, Kinase-Glo Plus ATP luminescence, 45 min; 410,000 compounds, 0.12% hits; Potency, µM (highest dose often 76.8 µM), for the others: top-dose activity, negative = inhibition, actives largely listed as inhibitors; Q57TT1; also: % is scaled to controls: 0 for no effect and ±100 for the full control effect; nearly all actives have a fitted effect of over 50% in size
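TbPYK + substrate in 50 mM TEA pH 7.2, 100 mM KCl, 10 mM MgCl2, 0.05% BSA, 0.01% Tween-20; cpd pinned; ADP 130 uM final; 45 min RT; Kinase-Glo Plus 10 min; luminescence endpoint.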
SARS PLpro yeast – SARS-CoV PLP inhibition in yeast; Potency, µM (top dose mostly 32.9 µM), inactives show at the highest dose activity, positive = growth rescue, most hits filed as activators; 330,000 compounds, 0.19% hits; S. cerevisiae expressing SARS-CoV PLpro, growth rescue; calls by dose curve; also: 0% is about no effect; nearly all actives have a fitted effect of over 55% in size
LmPK inhibitor – LmPK (Leishmania mexicana) enzyme inhibition | Q27686 | purified LmPK, Kinase-Glo ATP luminescence, 1 h | Potency, µM (titrated, usually from 57.5 µM), without a hit: at the top dose activity change, negative = inhibition, usual class: inhibitors | 290,000 compounds, 0.37% hits | AID 1721; also: % is scaled to controls: 0 for no effect and ±100 for the full control effect
Target sequence (Q27686 whole entry, looked up): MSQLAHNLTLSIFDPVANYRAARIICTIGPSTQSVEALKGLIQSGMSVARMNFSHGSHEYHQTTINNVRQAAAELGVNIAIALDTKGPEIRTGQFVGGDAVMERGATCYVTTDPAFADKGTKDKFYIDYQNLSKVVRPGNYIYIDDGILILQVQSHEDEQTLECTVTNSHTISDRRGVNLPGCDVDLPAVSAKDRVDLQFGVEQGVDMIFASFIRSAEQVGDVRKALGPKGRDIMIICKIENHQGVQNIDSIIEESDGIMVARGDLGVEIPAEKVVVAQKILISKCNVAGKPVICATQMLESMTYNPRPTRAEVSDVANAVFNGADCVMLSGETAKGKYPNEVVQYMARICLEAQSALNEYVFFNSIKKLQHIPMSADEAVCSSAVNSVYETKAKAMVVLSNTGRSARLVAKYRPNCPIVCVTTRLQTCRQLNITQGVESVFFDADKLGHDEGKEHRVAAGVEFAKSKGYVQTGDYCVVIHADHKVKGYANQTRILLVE
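Kinase-Glo luminescence read after 1 h RT reaction of 0.1 nM LmPK with 0.5 mM PEP and 0.1 mM ADP. Activity scaled between uninhibited and enzyme-free controls.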
Starred values were filed as active, the others as inactive; ? = inconclusive; nt = not tested or not shown; [ ] = dose if it differs, or a comment. Unless noted, calls follow the shape of the dose curve; as a rule, active = well fitted curve in the direction sought with a large enough effect; inconclusive = small, poorly fitted or top-dose-only effect, or another doubt; inactive = no such curve, though single readings can be large; an effect the other way counts as inactive or inconclusive. Potency is read from the fitted curve at half-maximal effect.

SMILES	NS1 inh	Sm TGR inh	RE007 growth inh	TbPYK inhibitor	SARS PLpro yeast	LmPK inhibitor
CC(=O)NC1[C@H]([C@H](O)[C@H](O)CO)OC(C(=O)O)=C[C@H]1N=C(N)N (stereo partly drawn)	nt	nt	nt	-5%	nt	nt
O=C(c1sc2ccccc2c1Cl)N(Cc1ccco1)C1CCS(=O)(=O)C1 (stereo not drawn)	-8%	32µM*	-2%	-5%	12%	1%
COc1ccc(CCNC(=O)CCc2cn(Cc3ccc(F)cc3)c3ccccc23)cc1OC	nt	-14%	nt	4%	nt	nt
C/C(=N\NC(=O)c1cc(O)ccc1O)c1cccc(NC(=O)c2cccc(Cl)c2)c1	-24%	63µM*	-16%	-16%	-7%	-6%
CCc1c(C)c(C#N)c2nc3ccccc3n2c1-n1nc(C)cc1C	5%	1%	7%	-1%	-15%	0%
C#CCOCCOCCOCCNc1nc(N2CCN(C(=O)[C@H](CCC(=O)O)n3cc(C(N)CC(C)C)nn3)CC2)nc(N2CCN(C(=O)[C@H](Cc3ccc(O)cc3)n3cc(C(N)[C@H](C)CC)nn3)CC2)n1 (stereo partly drawn)	1%	40µM*	nt	nt	-1%	0%
Cc1ccc(S(=O)(=O)Nc2nc(C)c(C(=O)NN)s2)cc1	16%	71µM*	-18%	-5%	0%	8%
O=C(Nc1ccc2nc(SCC(=O)N3CCCc4ccccc43)sc2c1)c1ccccc1	nt	0%	nt	1%	nt	nt
C=C[C@]1(C)C[C@@H](OC(=O)CO)[C@]2(C)C(C)CC[C@]3(CCC(=O)[C@H]32)[C@@H](C)[C@@H]1O (stereo partly drawn)	nt	nt	nt	3%	nt	nt
Cc1ccc(S(=O)(=O)NNc2ccccc2)c(C)c1	-23%	40µM*	18%	?	-56%	15%
O=C(CSc1nc2c(c(=O)[nH]1)CCCC2)Nc1ccc(Br)cc1	nt	6%	nt	2%	nt	nt
COc1ccc(-c2cc(-c3ccco3)[nH]c(=O)c2C#N)cc1OC	1%	4µM*	6%	3%	1%	4%
COc1ccc(OC)c(C2Nc3c(Cl)ccc(C(=O)O)c3C3C=CCC32)c1 (stereo not drawn)	9%	1.6µM*	-12%	-22%	0%	22%
O=C(NCc1cccc(Br)c1)c1ccc(-n2cnc3cccnc32)cc1	nt	-8%	nt	5%[15.4 µM]	nt	nt
Cc1c(Cl)cccc1NC(=O)CSc1ncccc1C(=O)Oc1ccccc1Cl	nt	-8%	nt	0%	nt	nt
Cc1nn(C)c(C(=O)N/N=C/c2ccccn2)c1[N+](=O)[O-]	-30%	-6%	13%	0%	-10%	-14%
CCCOc1ccc(CNC(=O)CN2C(=O)c3cccnc3Oc3ccc(C)cc32)cc1	nt	1%	nt	-7%[15.4 µM]	nt	nt
Cc1cc(C)c2c(=O)n(CC(=O)Nc3ccc(Br)c(C)c3)sc2n1	-88%	-30%	?	8.9µM*	-5%	-22%
O=C(c1cc2ccccc2o1)N1CCN(S(=O)(=O)c2ccccc2)CC1	nt	3%	5%	-7%	-6%	nt
Cc1ccc(NC(=O)CSC(C)C(=O)OCC(=O)N2CCN(C(=O)c3ccco3)CC2)cc1 (stereo not drawn)	nt	50µM*	2%	-9%	8%	nt
CN(C)c1ccc(-c2nc3ccccc3n2C)cc1	-82%	?	?	?	-11%	13µM*
COc1ccc(C(=O)CCN2CCCC(C)C2)cc1 (stereo not drawn)	6%	0.28µM*	?	-1%	-4%	1%
N#CC(c1ccc(Cl)cc1)c1c(Cl)cc(-n2ncc(=O)[nH]c2=O)cc1Cl (stereo not drawn)	nt	nt	nt	2%	nt	nt
O=C(O)c1cc(-c2ccco2)nn1-c1ccc(Cl)cc1	7%	5µM*	10%	-21%	4%	14%
CC(C)NC(=O)Cn1c(=O)nc(-c2ccccc2)c2ccccc21	nt	4%	nt	-2%	nt	nt
SMILES	NS1 inh	Sm TGR inh	RE007 growth inh	TbPYK inhibitor	SARS PLpro yeast	LmPK inhibitor
CCN(Cc1ccccc1)C(=O)CCS(=O)(=O)c1cc(Br)cc2c1N(C(=O)C1CC1)CC2	nt	-13%	nt	-9%	nt	nt
CCOC(=O)C(=O)C1=C(N2CCOCC2)/C(=C\c2ccc(F)cc2)CC1	-12%	28µM*	-12%	1%	0%	2%
CC[C@@]1(c2ccccc2)C(=O)N(C(=O)OC)N1C(=O)OC	18%	2µM*	14%	-7%	4%	1%
O=C1c2ccccc2C(=O)N1OS(=O)(=O)c1ccccc1	21%	1.3µM*	nt	nt	-14%	?
O=C(/C=N/O)NCCCN1CCCCCC1	3%	?	-5%	4%	-2%	2%
CCOC(=O)CSc1nnc(CSc2nc(C)cc(C)n2)n1Cc1ccco1	-3%	45µM*	10%	-12%	2%	12%

Bioassay records: PubChem BioAssay, National Center for Advancing Translational Sciences (NCATS)
